S16 viability: Cell viability qHTS assay in S16 Pmp22-F2sN cells | S16 Pmp22-F2sN Schwann cells viability, CellTiter-Glo, 24 h | Potency, µM (series often up to 57.5 µM), inactives show at the top dose activity change, negative = cytotoxicity, hits mostly cytotoxic | 0.48% of 43,000 active; also: potency is read from the fitted curve at half-maximal effect; % is scaled to controls: 0 for no effect and ±100 for the full control effect; nearly all actives have a fitted effect of over 65% in size
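S16 Pmp22-F2sN Schwann cells (500-1,000/well) in phenol-red-free DMEM with 10% FBS received 23 nL compound by pin tool for 24 h at 37 °C. Viability was then read as CellTiter-Glo luminescence after 15 min at room temperature.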
SKOV3 invasion: Primary qHTS assay for Inhibitors of ovarian cancer metastasis using an organotypic tumor microenvironment (TME) model | SKOV3ip1-GFP adhesion/invasion on 3D omental model, fluorescence | Potency, µM (series often up to 45.8 µM), for inactives: at the top dose activity change, negative = inhibition, usual class: inhibitors | 0.1% of 46,000 active | AID 1963576, 2024;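 also: potency is read from the fitted curve at half-maximal effect; plate controls were DMSO wells for no effect and tomatine positive control wells for full effect; nearly all actives have a fitted effect of over 65% in size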
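qHTS, 4-pt dose (0.36-46 umol/L); SKOV3ip1-GFP, 1,200 cells/well, no FBS; primary omental fibroblast/mesothelial co-culture 48 h pre-grown; 2 h RT + 16 h 37 C; PBS wash, 4% PFA; GFP count 488/509 nm.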
PMP22 txn prim: Cell-based coincidence reporter assay to measure PMP22 gene transcription in S16 Pmp22-F2sN cells - Primary screen; S16 Pmp22-F2sN Schwann cells (luciferase reporters placed in the Pmp22 gene), FLuc/NLuc coincidence luminescence, 24 h; Potency, µM (top dose mostly 57.5 µM), for inactives: at the highest dose activity change, negative = inhibition, hits mostly inhibitors; 2% of 43,000 active; active = clear falling dose curves in both reporters; inconclusive = both reporters move, but less clearly or upward; inactive = either reporter flat; the % is the NLuc reporter signal; also: potency is read from the fitted curve at half-maximal effect; % is scaled to controls: 0 for no effect and ±100 for the full control effect
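Schwann cells carrying the coincidence reporter were exposed to library compounds for 24 h at 37C, then lysed and read for FLuc and, after quenching, NLuc luminescence on a CCD imager.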
pS6 MEF inh: Acumen qHTS Assay for Inhibitors of the mTORC1 Signaling Pathway in MEF (Tsc2-/-, p53-/-) Cells: Sytravon; Tsc2-/- p53-/- MEF, phospho-rpS6 immunofluorescence/PI, 24 h; Potency, µM (top dose mostly 38.3 µM), for inactives: at the top dose activity change, negative = inhibition, most hits filed as inhibitors; 0.78% of 44,000 active; AID 493208, 2011;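 also: potency is read from the fitted curve at half-maximal effect; plate controls were DMSO for no effect and rapamycin for full effect; nearly all actives have a fitted effect of over 50% in size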
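Tsc2-/-, p53-/- mouse embryonic fibroblasts (empty-vector line) exposed to compound 24 hrs at 37 C, fixed, immunostained for phospho-rpS6 and counterstained with propidium iodide. Acumen laser scanning gives % positive cells from Alexa 488/PI ratio, thresholded using 7.5 nM rapamycin; PI count gives viability.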
NLuc saturating: Biochemical NLuc saturation counterscreen for small molecule modulators of PMP22 gene expression - Nano-Glo assay; shares compounds with PMP22 txn prim; Potency, µM (titrated, usually from 57.5 µM), without a hit: at the top dose activity change, negative = inhibition, most hits filed as inhibitors; Secreted NLuc enzyme (filtered S16 cell medium), Nano-Glo luminescence; 4% of 690 active; also: potency is read from the fitted curve at half-maximal effect; % is scaled to controls: 0 for no effect and ±100 for the full control effect
NLuc Km counter: Biochemical coelenterazine-based NLuc counterscreen for small molecule modulators of PMP22 gene expression - Km assay; Potency, µM (top dose mostly 57.5 µM), without a hit: at the top dose activity change, negative = inhibition, hits mostly inhibitors; shares compounds with PMP22 txn prim; 5% of 690 active; AID 1508639, 2021; secreted NLuc enzyme, coelenterazine luminescence, Km conditions; also: potency is read from the fitted curve at half-maximal effect; % is scaled to controls: 0 for no effect and ±100 for the full control effect
FLuc counter: Biochemical FLuc counterscreen for small molecule modulators of PMP22 gene expression; shares compounds with PMP22 txn prim; purified P. pyralis FLuc, luminescence, 10 min; Potency, µM (series often up to 57.5 µM), inactives show at the highest dose activity, negative = inhibition, usual class: inhibitors; 690 tested, under 10 active; AID 1508640, 2021; also: % of control where 0% means no effect
Target sequence (P08659 whole entry, looked up): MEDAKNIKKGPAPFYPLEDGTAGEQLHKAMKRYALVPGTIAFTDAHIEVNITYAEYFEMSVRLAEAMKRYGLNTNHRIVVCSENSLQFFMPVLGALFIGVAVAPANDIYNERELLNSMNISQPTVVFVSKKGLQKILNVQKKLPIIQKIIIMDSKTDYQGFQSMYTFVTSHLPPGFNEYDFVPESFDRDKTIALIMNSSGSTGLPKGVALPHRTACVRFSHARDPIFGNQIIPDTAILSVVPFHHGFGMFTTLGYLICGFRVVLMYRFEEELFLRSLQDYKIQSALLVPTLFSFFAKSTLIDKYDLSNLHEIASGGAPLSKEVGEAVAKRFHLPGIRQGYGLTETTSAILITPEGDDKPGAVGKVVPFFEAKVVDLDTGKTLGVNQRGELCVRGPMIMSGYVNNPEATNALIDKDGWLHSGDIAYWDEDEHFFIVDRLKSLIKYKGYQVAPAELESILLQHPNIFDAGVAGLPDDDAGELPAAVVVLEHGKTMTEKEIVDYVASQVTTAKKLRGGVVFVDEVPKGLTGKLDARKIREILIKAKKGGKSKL
S16 viab conf: Cell viability qHTS assay in S16 Pmp22-F2sN cells - Confirmatory screen. shares compounds with PMP22 txn prim. S16 Schwann cells viability, CellTiter-Glo ATP luminescence, 24 h. Potency, µM (top dose mostly 57.5 µM), inactives show top-dose activity change, negative = viability loss, most hits filed as cytotoxic. 7% of 690 active. AID 1508641, 2021; also: potency is read from the fitted curve at half-maximal effect; % is scaled to controls: 0 for no effect and ±100 for the full control effect
PMP22 txn conf: Cell-based coincidence reporter assay to measure PMP22 gene transcription in S16 Pmp22-F2sN cells - Confirmatory screen. 22% of 690 active. shares compounds with PMP22 txn prim. S16 Schwann cells Pmp22-F2sN, dual luciferase, 24 h. Potency, µM (titrated, usually from 57.5 µM), inactives show at the top dose activity change, negative = inhibition, usual class: inhibitors; active = clear falling dose curves in both reporters; inconclusive = both reporters move, but less clearly or upward; inactive = either reporter flat; the % is the FLuc reporter signal; also: potency is read from the fitted curve at half-maximal effect
PMP22 prot conf: Cell-based HiBiT reporter assay to measure PMP22 protein expression in S16 Pmp22-HiBiT cells - Confirmatory screen; S16 Schwann cells Pmp22-HiBiT, luminescence, 48 h; shares compounds with PMP22 txn prim; Potency, µM (series often up to 27.9 µM), inactives show top-dose activity change, negative = inhibition, most hits filed as inhibitors; 95 tested, under 10 active
Target sequence (P25094 whole entry, looked up): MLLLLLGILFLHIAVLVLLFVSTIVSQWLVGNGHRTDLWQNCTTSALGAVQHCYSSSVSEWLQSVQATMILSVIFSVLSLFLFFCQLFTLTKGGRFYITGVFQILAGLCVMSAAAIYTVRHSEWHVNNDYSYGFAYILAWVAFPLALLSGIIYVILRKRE
Starred values were filed as active, the others as inactive; i = inactive; u = inconclusive; x = not tested or not shown. This is a sample that favours compounds with a hit; in the whole collection about 2.6% have one here. Unless noted, calls follow the shape of the dose curve; as a rule, active = well fitted curve in the direction sought with a large enough effect; inconclusive = small, poorly fitted or top-dose-only effect, or another doubt; inactive = no such curve, though single readings can be large; an effect the other way counts as inactive or inconclusive.

SMILES | S16 viability | SKOV3 invasion | PMP22 txn prim | pS6 MEF inh | NLuc saturating | NLuc Km counter | FLuc counter | S16 viab conf | PMP22 txn conf | others
COc1ccc(NC(=O)c2ccc3c(=O)n4nc(Nc5ccccc5C)sc4nc3c2)cc1 | 11.3% | 2.7% | u | -3.5% | x | x | x | x | x
Cc1cccn2c(=O)c3cc(C#N)c(=O)n(-c4nnc(SCc5ccc(F)cc5)s4)c3nc12 | u | 2.1% | 10µM* | -4.7% | -6.9% | -1.5% | 11.5% | 8.3% | -28.4%
COc1cc(NS(=O)(=O)c2ccc3[nH]c4c(c3c2)CCCC4)cc(OC)c1OC | -6.8% | i | 12.1µM* | u | -10.2% | u | -2.1% | -19.3% | u
O=C(NCCSc1c[nH]c2ccccc12)c1ccccc1Cl | u | -2.1% | u | 1.2% | u | u | -12.2% | 1.2% | -24.6%
CC(=O)Nc1ccc2nc(SCc3ccccc3)sc2c1 | -8.0% | -25.0% | -25.7% | -0.7% | x | x | x | x | x
CC1(C)C(N(O)C(=O)Nc2ccc(Cl)cc2)N(c2ccc(Cl)cc2)C(=O)N1CC(=O)NN=CC=Cc1ccc([N+](=O)[O-])o1 (stereo not drawn) | x | -7.8% | x | x | x | x | x | x | x
COc1cc(-c2nc(Cn3nnc(C(=O)Nc4cc(C)cc(C)c4)c3C)c(C)o2)cc(OC)c1OC | 5.5% | i | u | -11.5% | 4.85µM* | 3.85µM* | -8.5% | -1.7% | u
COc1ccc(-n2c(=O)c3c(c4cc(OC)ccc4n3C)n(CCC(C)C)c2=O)cc1 | 8.4% | 9.8% | 2.06µM* | 1.1% | -18.1% | -1.9% | 3.1% | 8.6% | -21.3%
Cc1cc(C(=O)N2CCN(c3cccc(Cl)c3)CC2)n(-c2ccccc2)n1 | x | 4.6% | x | x | x | x | x | x | x
O=C1CC(c2cccc(Cl)c2Cl)c2cc3c(cc2N1)OCCO3 (stereo not drawn) | -17.4% | i | 16µM* | -12.9% | -11.5% | u | -3.2% | -6.8% | -32.3%
Cc1ccc(-c2csc(-c3cc4c([nH]c3=O)CC(c3ccccc3)CC4=O)n2)cc1 (stereo not drawn) | -17.9% | 6.9% | 6.31µM* | u | -15.8% | -5.3% | 8.0% | u | -32.0%
CCOc1ccc(C(=O)Nc2ccc3nc(SCc4ccccc4)sc3c2)cc1 | 9.5% | 9.7% | 8.91µM* | -13.0% | -6.6% | 2.3% | 3.2% | u | 18.3µM*
CN(C)Cc1c(C(=O)NCCOc2ccc(C(=O)NO)cc2)oc2ccccc12 | x | -11.3% | x | x | x | x | x | x | x
O=c1c(-c2ccc(O)cc2)coc2cc(OC3O[C@H](CO)[C@H](O)[C@H](O)[C@H]3O)cc(O)c12 (stereo partly drawn) | x | -37.6% | x | x | x | x | x | x | x
N#CC(=C(N)Sc1ccc(N)cc1)c1ccccc1C(F)(F)F | x | 6.9% | x | x | x | x | x | x | x
CCn1ccc2c(OCC(=O)Nc3ccccc3C(F)(F)F)cccc2c1=O | u | -10.6% | 18.9µM* | -6.0% | u | u | -7.3% | 2.2% | u
CC1CCC(Nc2ncnc3onc(-c4ccc(Cl)cc4)c23)CC1 (stereo not drawn) | -1.3% | -2.5% | -10.5% | -6.0% | x | x | x | x | x
Cc1ccc(Cl)cc1Nc1nn2c(=O)c3ccc(C(=O)Nc4ccc(F)cc4)cc3nc2s1 | 2.1% | -8.4% | 15.5% | -0.5% | x | x | x | x | x
Cc1ccc(NC(=O)c2ccc3c(=O)n4nc(Nc5ccccc5C)sc4nc3c2)cc1C | 10.6% | -4.2% | 9.46µM* | -0.7% | -9.8% | u | -4.1% | 27.3µM* | 13.1µM*
COc1ccc(NC(=O)c2ccc3c(=O)n4nc(Nc5ccccc5C)sc4nc3c2)cc1Cl | -4.5% | -7.3% | 11.3µM* | 0.9% | -10.3% | u | -2.1% | 24.3µM* | 15.3µM*
O=C(CN1C(=O)C2(CCCC2)NC[C@H]1c1cc(F)cc(F)c1)Nc1ccc2c(c1)C[C@@]1(C2)C(=O)Nc2ncccc21 | x | 5.0% | x | x | x | x | x | x | x
CCN(CC)CCNC(=O)c1cc(-c2ccc(Br)s2)nc2ccccc12 | 31.6µM* | 10µM* | 20µM* | u | -13.1% | u | -16.2% | u | 17.3µM* | PMP22 prot conf=-2.1%
CCCCCOc1ccc(/C=C/C(=O)Nc2sc(C)c(C)c2C(=O)OCC)cc1OC | -14.8% | -29.6% | 7.13µM* | 2.7% | -6.2% | 0.5% | -9.6% | 6.7% | -18.8%
N#CNC(=NCCCCCCOc1ccc(Cl)cc1)Nc1ccncc1 | x | -8.9% | x | x | x | x | x | x | x
Cc1cc(Nc2sc(C(=O)c3ccc(F)cc3)c(N)c2C(=O)Nc2ccc(F)cc2)ccc1Cl | u | u | 6.31µM* | -11.2% | -19.4% | u | 3.3% | u | 6.11µM*
COc1ccc([C@@H]2CC(=O)c3c(O)cc(O[C@@H]4O[C@H](CO[C@@H]5O[C@@H](C)[C@H](O)[C@@H](O)[C@@H]5O)[C@@H](O)[C@H](O)[C@@H]4O)cc3O2)cc1O | x | -0.7% | x | x | x | x | x | x | x
